The entries come from a sample that favours hits as a whole.
KDM5B inhibitor: KDM5B demethylase inhibition | KDM5B demethylase, FDH-coupled NADH fluorescence (FDH is formaldehyde dehydrogenase) | actives 2.6% (n = 220,000) | Potency, µM (highest dose often 57.7 µM), hits mostly inhibitors | AID 1347165 | Q9UGL1; active = well fitted inhibition curve with a large enough effect; also: 0% is about no effect; nearly all actives have a fitted effect of over 70% in size
Target sequence (Q9UGL1 whole entry, looked up): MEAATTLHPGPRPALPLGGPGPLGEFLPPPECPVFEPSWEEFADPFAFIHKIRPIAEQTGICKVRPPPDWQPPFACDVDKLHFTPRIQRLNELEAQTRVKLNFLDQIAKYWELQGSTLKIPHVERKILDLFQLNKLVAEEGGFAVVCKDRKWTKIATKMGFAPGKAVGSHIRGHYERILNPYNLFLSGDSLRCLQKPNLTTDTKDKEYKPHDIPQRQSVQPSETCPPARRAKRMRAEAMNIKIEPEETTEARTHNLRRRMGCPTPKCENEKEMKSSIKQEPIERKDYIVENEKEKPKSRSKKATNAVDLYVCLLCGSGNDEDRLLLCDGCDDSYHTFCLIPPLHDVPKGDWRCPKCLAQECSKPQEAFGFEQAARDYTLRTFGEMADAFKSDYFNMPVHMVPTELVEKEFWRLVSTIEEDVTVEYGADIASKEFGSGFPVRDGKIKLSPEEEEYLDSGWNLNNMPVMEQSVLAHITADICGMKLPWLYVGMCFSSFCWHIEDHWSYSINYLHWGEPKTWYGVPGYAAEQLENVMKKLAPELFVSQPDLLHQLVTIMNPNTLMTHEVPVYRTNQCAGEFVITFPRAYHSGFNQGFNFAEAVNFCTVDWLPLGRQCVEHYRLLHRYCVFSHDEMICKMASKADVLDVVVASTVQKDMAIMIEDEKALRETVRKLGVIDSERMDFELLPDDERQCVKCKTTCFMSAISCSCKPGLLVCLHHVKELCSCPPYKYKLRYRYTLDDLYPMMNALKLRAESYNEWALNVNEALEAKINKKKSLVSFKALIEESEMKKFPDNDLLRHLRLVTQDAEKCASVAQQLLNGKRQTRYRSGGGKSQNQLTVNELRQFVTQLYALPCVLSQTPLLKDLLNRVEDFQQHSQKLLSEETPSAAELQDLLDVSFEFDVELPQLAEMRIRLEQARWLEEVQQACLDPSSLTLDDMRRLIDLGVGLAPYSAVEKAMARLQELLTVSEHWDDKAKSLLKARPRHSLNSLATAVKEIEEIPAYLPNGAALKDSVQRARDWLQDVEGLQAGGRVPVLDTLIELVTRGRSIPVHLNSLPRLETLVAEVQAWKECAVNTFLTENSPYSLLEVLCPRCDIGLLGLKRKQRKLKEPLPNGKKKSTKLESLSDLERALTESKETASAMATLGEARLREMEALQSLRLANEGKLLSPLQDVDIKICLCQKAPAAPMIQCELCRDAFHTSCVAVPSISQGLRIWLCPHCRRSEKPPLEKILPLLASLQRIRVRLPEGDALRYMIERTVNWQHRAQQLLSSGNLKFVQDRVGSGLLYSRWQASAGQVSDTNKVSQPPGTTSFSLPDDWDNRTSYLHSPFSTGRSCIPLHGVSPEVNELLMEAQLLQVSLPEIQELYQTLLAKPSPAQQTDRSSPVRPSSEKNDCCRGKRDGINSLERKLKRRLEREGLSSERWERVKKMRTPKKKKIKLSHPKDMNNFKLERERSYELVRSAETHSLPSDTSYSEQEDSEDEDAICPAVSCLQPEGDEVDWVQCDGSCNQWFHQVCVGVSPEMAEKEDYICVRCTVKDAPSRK
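KDM5BΔAP (200 nM final) in 50 mM HEPES pH 7.5, 0.01% Tween-20 was preincubated 10 min at RT with compound over a concentration range. Substrate mix (H3K4me3 12.5 µM, α-KG 25 µM, Fe²⁺, ascorbate, NAD⁺, FDH) was added, and NADH fluorescence change over 30 min gave dose-response curves.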
Active calls of the source: *; i = inactive. Potency is read from the fitted curve at half-maximal effect.

SMILES	KDM5B inhibitor
CCc1nc2ccccc2c(C(=O)OC(C)C(=O)NC(N)=O)c1C (stereo not given)	i
O=C(c1ccc2nccn2c1)N1CCCCC1	i
C=CCOc1ccccc1NC(=O)c1ccccc1C	i
NC(N)=NC(N)=Nc1ccc(F)cc1	i
N#CC(C(=O)/C=C/c1ccccc1)C(=O)Nc1ccccc1Cl (stereo not given)	i
CC(C)n1nnnc1Sc1nc(-c2cccnc2)nc2ccccc12	i
c1ccc(C(Nc2ccc3nnnn3n2)c2ccccn2)cc1 (stereo not given)	i
O=C(COC(=O)[C@@H]1CCCN1S(=O)(=O)c1ccc(Cl)cc1)Nc1ccc(F)cc1F	i
COc1cccc(-c2cc3c(=O)n(CCNC(=O)c4ccc(C(C)(C)C)cc4)ccn3n2)c1	25µM*
COc1ccc(OCC2(C)COc3ccc(C(=O)NCC4CCOCC4)cc3N2)cc1 (stereo not given)	32µM*
COc1cccc(CN2CCCOCCNC(=O)CC2)c1OC	i
CC(C)NC(=O)N1CCC2(CC1)CC(N(Cc1ccc(F)cc1)C1CC1)CCO2 (stereo not given)	i
O=C(NCc1cccs1)c1nc(-c2cccnc2)c2cnccn12	25µM*
CC(C)(C)n1cc(-c2cc(C(=O)N3C[C@H]4CC[C@H]3C4)c3ccccc3n2)cn1	32µM*
COc1ccccc1-c1nc(C2CC(=O)N(c3ccc(C)cc3)C2)no1 (stereo not given)	i
Cc1nc2scc(CC(=O)NCCC(C)C)n2c(=O)c1-c1cc(C)n(-c2cc(F)ccc2F)n1	28µM*
CN(Cc1ccccc1)c1ccc2nnc(-c3ccccn3)n2n1	i
CCN1CCc2c(sc(NC(=O)Nc3ccc(Cl)cc3)c2C(N)=O)C1	i
CCCn1c(N2CCN(Cc3ccc(Br)cc3)CC2)nc2c1c(=O)[nH]c(=O)n2C	i
CN(Cc1ccco1)C(=O)c1cc(-c2ccncc2)nc2ccccc12	i
COc1ccccc1-c1n[nH]c2c1CC(=O)N(CC1CC1)C2	i
Cn1cc(S(=O)(=O)N2CCCC(C(=O)Nc3ccn(Cc4ccc(Cl)c(Cl)c4)n3)C2)cn1 (stereo not given)	i
CS(=O)(=O)c1cccc(C(=O)N2CCCCCC2)c1	i
COCCN(C)C[C@@H]1CN(C(=O)c2ccc(-c3ccco3)cc2)C[C@@H]1CO	32µM*
CNC(=O)[C@@H]1CN(C(=O)c2ccc(Cl)s2)C[C@H]1c1nc(COC)no1	i
SMILES	KDM5B inhibitor
O=C(Nc1ccc(N2CCCCCC2)cc1)c1ccccc1SC1CCS(=O)(=O)C1 (stereo not given)	i
COc1ccccc1-c1ccnc(N[C@H]2CO[C@H]3[C@@H]2OC[C@@H]3NS(C)(=O)=O)n1	35µM*
CC(c1cc(F)ccc1F)N(C)CCS(=O)(=O)CCC(N)=O (stereo not given)	i
CN1CCCCC12Cc1ccccc1CN(C(=O)CCCC(=O)O)C2 (stereo not given)	i
CC(=O)Nc1ccc(CN2CCn3c(nn(-c4ccc(Cl)cc4)c3=O)C2)cc1	i
CS(=O)(=O)N1CCOc2ccc(CCC(=O)NCCCN3CCOCC3)cc2C1	i
CCCc1nnc(C[C@@H]2C[C@@H](C(C)C)[C@H](CNCc3cccnc3)C=C2C)o1	i
O=C1C(N2CCN(S(=O)(=O)c3ccccc3Cl)CC2)CCN1CCc1ccccc1 (stereo not given)	i
O=C(O)CCc1cc2n(n1)CCCN(C(=O)c1cc3c([nH]c1=O)CCC3)C2	28µM*
CC(C)CCNC(=O)C1(CCO)CCN(c2ncccn2)C1 (stereo not given)	25µM*
COc1ccc(C(=O)C(C)OC(=O)c2ccc(C(C)=O)s2)cc1 (stereo not given)	i
Cc1ccc2oc(C(=O)Nc3nonc3-c3ccc(C(C)C)cc3)cc(=O)c2c1	i
O=C(c1cnccn1)N1CCc2[nH]nc(C(c3ccccc3)c3ccccc3)c2C1	i
N#Cc1ccc(C(=O)Nc2ccccc2C(=O)NCCc2ccccc2)cc1	i
COc1ccc(C2CC2(C#N)C(=O)Nc2ccc(Cl)cc2Cl)cc1 (stereo not given)	i
CCNC(=O)CCc1c(C)nn(-c2cccc(C)c2)c1Oc1ccc(F)cc1F	i
Cc1ccc(C(=O)N[C@H]2CO[C@H]3[C@@H]2OC[C@@H]3Nc2nccc(C(C)(C)C)n2)cc1	i
N#Cc1cccc(NC(=O)Cn2c(=O)c3c(ncn3C3CCCC3)n(Cc3ccccc3)c2=O)c1	i
CCOC(=O)C(CC(=O)O)c1ccccc1 (stereo not given)	i
CCc1ccc(NC(=O)c2cc3n(n2)CC(c2ccc4c(c2)OCO4)OC3)cc1 (stereo not given)	32µM*
CCc1ccc(/C=C2\Oc3cc(OS(=O)(=O)c4ccc(OC)cc4)ccc3C2=O)cc1	i
COCCNc1nc(C)nc2c1CCN(C(=O)c1ccoc1)CC2	i
O=C1c2cnc(-c3ccc(F)cc3F)nc2OCCN1Cc1ccc(F)cc1F	i
COc1cc(F)ccc1-c1ccnc2nc(C3CCCO3)nn12 (stereo not given)	28µM*
Clc1cnccc1CN1CCNc2cnc(Oc3ccccc3)cc2C1	i
SMILES	KDM5B inhibitor
COCCN1Cc2ccc(Nc3ccc(OC)cc3)nc2C(C)(C(=O)NC2COC2)C1 (stereo not given)	i
N#Cc1ccc(CN2CCCCCCNC(=O)[C@@H]3C[C@@H](C(=O)NCCc4cnc[nH]4)C[C@@H]32)cc1	20µM*
CCN(CC)C(=O)CCc1c(C)nn(-c2ccccc2)c1Oc1ccc(F)cc1F	i
COc1ncccc1-c1nc(-c2c(C)noc2C)cc2c1cc(C)n2CCN(C)C	i
COc1ccc(S(=O)(=O)N2C[C@@H]3C[C@H](C2)c2ccc(NC(=O)c4ccncc4)c(=O)n2C3)cc1	i
FC(F)(F)c1cccc2c(N3CCC4(CCCN4Cc4ncc[nH]4)CC3)ccnc12	28µM*
CCCc1noc(-c2cccn3c(CNC(=O)c4ccc5cc[nH]c5c4)nnc23)n1	i
CCn1nc(C(=O)OCCOc2ccc(OC)cc2)c2ccccc2c1=O	i
CCOC(=O)c1oc2cc(O)c(CC)cc2c(=O)c1-c1nc2ccccc2s1	i
Cc1cccc(Cn2c(-c3ccc(Cl)cc3)nc(C)c(CCO)c2=O)c1	i
O=C1NC2(CCCN(C(=O)Cc3ccccc3)C2)Oc2ccccc21 (stereo not given)	i
O=C(c1nccs1)c1cccnc1N1CCNCC(O)C1 (stereo not given)	10µM*
O=C(O)C[C@@H]1CCN(C(=O)COc2ccccc2)C[C@@H]1CCN1CCN(c2ccc(F)cc2)CC1	i
COc1ccc(-c2nc(C)nc3c2CCN(Cc2ccc(F)cc2)CC3)cc1	i
O=C(NCCCNc1ccccc1)NCc1cccnc1	i
CCCOc1c(Cl)cc(C(=O)NCC2CCCO2)cc1OCC (stereo not given)	i
Cc1ccc(Nc2ncncc2-c2nc(-c3ccccc3)no2)c(F)c1	i
O=C(NCCc1nc2ccccc2[nH]1)C1CCN(C(=O)N2CC3CC(C2)[C@H]2CCCC(=O)N2C3)CC1 (stereo not given in full)	i
COc1cc(CNc2nccc3c(=O)cc(N4CCOCC4)oc23)cc(OC)c1	28µM*
